Values joined by “and” are separate entries in the source; they are usually repeats but may differ in a detail not shown here. Identical values can stand only once.
Experiment: FRG1 promoter luciferase signal modulators, primary screen, FRG1 inhibition for FSHD, cell-based, C2C12 myotubes, firefly/Renilla luciferase, luminescence (AID 1084)
Conditions: higher = more signal, called active from +8 up or from −8 down

z-score, inactive:
C=CCN(CCCC)C(=O)C1N(c2ccc(CCO)cc2)C(=O)C2C(C(=O)O)C3C=CC21O3 (stereo not given) -0.267 and 1.68
COC(=O)C1=C(C)N(Cc2ccccc2)C2=C3C(=O)N(c4ccccc4)C(=O)[C@@H]3[C@@](O)(C(=O)OC)C(=O)N2[C@@H]1c1ccccc1 0.0445 and -1.22
CCC[C@@H]1C[C@@]1(CCC)[C@@H](NC(=O)c1ccc(-c2ccccc2)cc1)c1cccc(Cl)c1 -1 and 0.245
C=CCN(C(=O)C(c1cccs1)N(C(=O)/C=C\C(=O)O)c1ccc(CCO)cc1)C(C)(C)C (stereo not given) 1.28 and 0.16
C=CCN(Cc1ccccc1)C(=O)C1N(CCCCCCO)C(=O)C2C(C(=O)O)C3C=CC21O3 (stereo not given) 0.639 and -0.331
COc1ccc(COC(=O)NN=C2C[C@@H](O)[C@@H](O)[C@@H]3[C@@H]4C(=O)N(C(C)(C)C)C(=O)[C@@H]4CC[C@H]23)cc1 -1.03
O=C1NC(=O)C2C1C=CC(C(O)c1ccc([N+](=O)[O-])cc1)N2Nc1ccc(Cl)cc1Cl (stereo not given) 0.0748 and -0.358
COC(=O)C1=C(C)N(Cc2ccccc2)C2=C3C(=O)CCC[C@@H]3[C@@](O)(C(=O)OC)C(=O)N2[C@@H]1c1ccccc1 -0.403 and 0.0176
C[N+](C)(C)CCCCNC(=O)[C@H]1C[C@H]2C(=O)N[C@@H](CCCC[N+](C)(C)C)C(=O)N2[C@H]1c1cccc(OCCO)c1 -0.194 and -0.269
C=CCN(CCCCC)C(=O)C1N(c2ccc(CCO)cc2)C(=O)C2C(C(=O)O)C3C=CC21O3 (stereo not given) 1.51 and 1.3
CC(C)C(=O)N[C@@H]1CCCN1C(=O)C=Cc1ccccc1 -0.416
C[C@@H](ON=C1[C@H]2CCn3c(=O)n(-c4ccccc4)c(=O)n3[C@H]2[C@H](O)[C@@H]2O[C@H]12)c1cn([C@H](CO)Cc2ccccc2)nn1 0.887
C=CCN1C(=O)[C@]2(O[C@H](CCn3cc(CCO)nn3)[C@@H]([Si](C)(C)c3ccc(OC)cc3)[C@@H]2C)c2cc(N3C(=O)c4cccc5cccc3c45)ccc21 -2.77 and -2.7
COC(=O)[C@@]1(Cc2ccc(F)cc2)[C@H]2c3cc(C(=O)N4CCCC4)n(Cc4c(CO)[nH]cc(C)c4=O)c3C[C@H]2CN1C(=O)c1ccccc1 1.78 and -0.112
C=CCN(CCCCC)C(=O)C1N(c2c(Cl)cccc2CO)C(=O)C2C(C(=O)O)C3C=CC21O3 (stereo not given) 0.887 and 0.699
C=CCN(C(=O)C1N(c2c(Cl)cccc2CO)C(=O)C2C(C(=O)O)C3C=CC21O3)C(C)(C)C (stereo not given) 0.756 and -1.07
COC(=O)[C@@]1(Cc2ccc(OC)cc2)[C@H]2c3cc(C(=O)N(C)C)n(Cc4ccc(O)c(OC)c4)c3C[C@H]2CN1C(=O)c1ccccc1 2.53 and -0.466
C=CCN(C(=O)C1N(C(C)(C)CO)C(=O)C2C(C(=O)O)C3C=CC21O3)c1ccc(OC)cc1 (stereo not given) 1.63 and -0.0127
C[N+](C)(C)CCCCNC(=O)[C@@H]1C[C@@H]2C(=O)N[C@@H](CCCC[N+](C)(C)C)C(=O)N2[C@@H]1c1cccc(OCCO)c1 -0.101 and 0.844
CCCC[C@@H]1CN2[C@@H](CC[C@@H](C)[C@@H]2c2ccc(Br)cc2)C(=O)O1 0.427 and -0.286
CCN1C(=O)[C@H]2[C@H]3[C@H](O)[C@H](O)CC(=NOC)[C@@H]3CC[C@H]2C1=O -0.898
C=C[C@H](OC)[C@@H](O)c1ccc(OCCO)cc1 0.298 and 0.277
COC(=O)C1=C(C)N(Cc2ccccc2)[C@]23O[C@](C(=O)OC)(C(=O)N2[C@@H]1c1ccccc1)[C@@H](c1ccccc1)[C@@H]3C(=O)c1ccccc1 -0.0163 and 0.21
CCOC(=O)[C@@H]1CC=C2CC1C(=O)N1CCC[C@@H]1[C@H]2O[Si](C)(C)C(C)(C)C (stereo not given in full) 0.678 and -1.08
CCOC(=O)[C@@H]1CC2O[C@]23C[C@@H]1C(=O)N1CCC[C@@H]1[C@H]3O[Si](C)(C)C(C)(C)C (stereo not given in full) -0.304 and 0.333
Cc1ccc(S(=O)(=O)OC[C@@H]2CN3[C@@H](CC[C@@H](C)[C@@H]3c3ccc(Br)cc3)C(=O)O2)cc1 0.472 and -0.0959
COC(=O)C1=C(C)N(Cc2ccccc2)[C@]23O[C@](C(=O)OC)(C(=O)N2[C@@H]1c1ccccc1)[C@H]1C(=O)N(c2ccccc2)C(=O)[C@H]13 -0.507 and -0.154
CCOC(=O)c1ccc(NC(=O)O[C@H]2[C@H](OC(=O)Nc3ccccc3)[C@H](OC(=O)Nc3ccccc3)[C@@H](OC)O[C@@H]2CO)cc1 0.822 and -1.03
C[N+](C)(C)CCCCCCNC(=O)[C@H]1C[C@H]2C(=O)N[C@@H](CCCC[N+](C)(C)C)C(=O)N2[C@H]1c1ccc(O)cc1 0.996 and -0.0859
Cc1ccc(S(=O)(=O)N[C@@H]2COC(=O)CC=C[C@@H](C)[C@@H]3C=C[C@H](O)[C@@H](COC(=O)CC=C[C@H]2C)O3)cc1 0.132 and 0.646
CCCNC(=O)OC[C@H]1O[C@H](CCON=C(C)CCC(=O)OC[C@H]2O[C@H](C#Cc3ccccc3)C=C[C@@H]2Oc2ccc(C)cc2)C=C[C@@H]1Oc1ccc(OC)cc1 0.751
C=CCN(CCCC)C(=O)C1N(C(C)(C)CO)C(=O)C2C(C(=O)O)C3C=CC21O3 (stereo not given) 1.4 and 0.963
C=C[C@@H](C)[C@H](O)c1ccc(O)c2ccccc12 -0.431 and 0.2
C=CCN(Cc1ccccc1)C(=O)C1N(C(C)(C)CO)C(=O)C2C(C(=O)O)C3C=CC21O3 (stereo not given) 0.551 and 0.312
C=CC[C@H](O)c1ccc(OCCO)cc1 0.831 and 2.16
C=CCN(C(=O)C(c1cccs1)N(C(=O)/C=C\C(=O)O)c1ccc(CCO)cc1)c1ccc(OC)cc1 (stereo not given) 0.253 and 0.243
C=CC[C@@H](O)c1ccc(OCCO)cc1 0.373 and 1.07
C=CCN(C(=O)C1N(CCCCCCO)C(=O)C2C(C(=O)O)C3C=CC21O3)c1ccc(OC)cc1 (stereo not given) 0.608 and 0.789
COC(=O)C1=C(C)N(Cc2ccccc2)C2=C(C(=O)c3ccccc3)[C@H](c3ccccc3)[C@@](O)(C(=O)OC)C(=O)N2[C@@H]1c1ccccc1 -0.363 and 0.429
Cc1ccc(S(=O)(=O)N[C@H]2COC(=O)[C@@H](C)COC(=O)[C@H](C)NC(=O)CC=C[C@H]2C)cc1 0.691
